Data published in PubChem BioAssay AID1159580 (chemical genetic matrix, 2015).
Values joined by “and” are separate entries in the source; they are usually repeats but may differ in a detail not shown here. Equal entries are not always repeated. Hit rate of the full screen: of about 5,500 compounds, about 2,000 (36%) were called active. Inconclusive results (about 18%) are left out. Cut-off read from the data, not from the text of the source: active = normalized growth mostly below about 0.91 (no sharp cut-off); inconclusive = no clear call, values can overlap the other calls; inactive = mostly above about 0.92. Some of the results follow.

Assay: chemical genetic growth profiling, strain panel (AID 1159580);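 note: tested at 20 µM; growth read once vehicle control cultures reached saturation at 30 °C; 1 = growth at the plate median or of vehicle wells; lower values mean less growth of the strain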
Settings: growth OD

Measured: normalized growth

CC(CCc1ccccc1)NCC(O)c1ccc(O)c(C(N)=O)c1 (stereo not given)
inactive: S. cerevisiae deletion strains, locus YJR075W, strain HOC1, active compounds read low 1 | S. cerevisiae deletion strains, locus YKL009W, strain mrt4, active compounds read low 1.01 | S. cerevisiae deletion strains, locus YKL068W, active compounds read low 1.01 | S. cerevisiae deletion strains, locus YKL085W, strain MDH1 (second series), active compounds read low 1.01 | S. cerevisiae deletion strains, locus YKL085W, strain MDH1, active compounds read low 1.01 | S. cerevisiae deletion strains, locus YKL160W, strain elf1, active compounds read low 1 | S. cerevisiae deletion strains, locus YKL190W, strain CNB1, active compounds read low 1 | S. cerevisiae deletion strains, locus YKR001C, strain vps1, active compounds read low 1.03 | S. cerevisiae deletion strains, locus YKR026C, strain gcn3, active compounds read low 1.01 | S. cerevisiae deletion strains, locus YKR091W, strain srl3, active compounds read low 0.997 | S. cerevisiae deletion strains, locus YLL001W, strain dnm1, active compounds read low 1 | S. cerevisiae deletion strains, locus YLL026W, active compounds read low 1 | S. cerevisiae deletion strains, locus YLL041C, strain sdh2, active compounds read low 1 | S. cerevisiae deletion strains, locus YLR027C, strain aat2, active compounds read low 0.992 | S. cerevisiae deletion strains, locus YLR039C, strain RIC1, active compounds read low 1.05 | S. cerevisiae deletion strains, locus YLR058C, strain SHM2, active compounds read low 1 | S. cerevisiae deletion strains, locus YLR102C, strain apc9, active compounds read low 1.01 | S. cerevisiae deletion strains, locus YLR113W, strain HOG1, active compounds read low 1.08 | S. cerevisiae deletion strains, locus YLR221C, strain rsa3, active compounds read low 1.01 | S. cerevisiae deletion strains, locus YLR258W, strain gsy2, active compounds read low 1.01 | S. cerevisiae deletion strains, locus YLR262C, strain YPT6 (second series), active compounds read low 1.02 | S. cerevisiae deletion strains, locus YLR262C, strain YPT6, active compounds read low 1.04 | S. cerevisiae deletion strains, locus YLR268W, strain sec22, active compounds read low 1.02 | S. cerevisiae deletion strains, locus YLR320W, strain mms22, active compounds read low 1.02 | S. cerevisiae deletion strains, locus YLR330W, strain CHS5, active compounds read low 1.01 | S. cerevisiae deletion strains, locus YLR342W, strain FKS1 (second series), active compounds read low 1.08 | S. cerevisiae deletion strains, locus YLR342W, strain FKS1, active compounds read low 1.01 | S. cerevisiae deletion strains, locus YLR357W, strain rsc2, active compounds read low 0.96 | S. cerevisiae deletion strains, locus YLR370C, strain arc18, active compounds read low 1 | S. cerevisiae deletion strains, locus YLR371W, strain rom2, active compounds read low 1.02 | S. cerevisiae deletion strains, locus YLR384C, strain iki3, active compounds read low 1.02 | S. cerevisiae deletion strains, locus YLR418C, strain cdc73, active compounds read low 1.06 | S. cerevisiae deletion strains, locus YML016C, strain PPZ1, active compounds read low 1.01 | S. cerevisiae deletion strains, locus YML032C, strain rad52, active compounds read low 0.996 | S. cerevisiae deletion strains, locus YML120C, strain ndi1, active compounds read low 1.01 | S. cerevisiae deletion strains, locus YML124C, strain tub3, active compounds read low 1.01 | S. cerevisiae deletion strains, locus YMR058W, strain fet3, active compounds read low 1 | S. cerevisiae deletion strains, locus YMR078C, strain ctf18, active compounds read low 1.01 | S. cerevisiae deletion strains, locus YMR125W, strain sto1, active compounds read low 0.997 | S. cerevisiae deletion strains, locus YMR129W, active compounds read low 1.01 | S. cerevisiae deletion strains, locus YMR205C, strain PFK2, active compounds read low 1.01 | S. cerevisiae deletion strains, locus YMR223W, strain ubp8, active compounds read low 1.04 | S. cerevisiae deletion strains, locus YMR231W, strain pep5, active compounds read low 1.01 | S. cerevisiae deletion strains, locus YMR263W, strain SAP30, active compounds read low 0.988 | S. cerevisiae deletion strains, locus YMR307W, strain GAS1, active compounds read low 1.04 | S. cerevisiae deletion strains, locus YNL067W, strain RPL9B, active compounds read low 0.988 | S. cerevisiae deletion strains, locus YNL071W, strain lat1, active compounds read low 1 | S. cerevisiae deletion strains, locus YNL153C, strain GIM3, active compounds read low 0.979 and 1.02 | S. cerevisiae deletion strains, locus YNL175C, strain NOP13, active compounds read low 1.01 | S. cerevisiae deletion strains, locus YNL183C, strain NPR1, active compounds read low 0.986 | S. cerevisiae deletion strains, locus YNL197C, strain WHI3, active compounds read low 0.999 | S. cerevisiae deletion strains, locus YNL209W, strain ssb2, active compounds read low 1.01 | S. cerevisiae deletion strains, locus YNL224C, strain SQS1, active compounds read low 1.01 | S. cerevisiae deletion strains, locus YNL233W, strain BNI4, active compounds read low 0.994 | S. cerevisiae deletion strains, locus YNL248C, strain rpa49, active compounds read low 0.998 | S. cerevisiae deletion strains, locus YNL250W, strain rad50, active compounds read low 1.03 | S. cerevisiae deletion strains, locus YNL271C, strain bni1, active compounds read low 1.01 | S. cerevisiae deletion strains, locus YNL298W, strain CLA4, active compounds read low 1.02 | S. cerevisiae deletion strains, locus YNL307C, strain MCK1, active compounds read low 1.03 | S. cerevisiae deletion strains, locus YNL322C, strain KRE1 (second series), active compounds read low 0.993 | S. cerevisiae deletion strains, locus YNL322C, strain KRE1, active compounds read low 0.998 | S. cerevisiae deletion strains, locus YNR049C, strain mso1, active compounds read low 0.999 | S. cerevisiae deletion strains, locus YNR052C, strain pop2, active compounds read low 1.02 | S. cerevisiae deletion strains, locus YOL006C, strain TOP1, active compounds read low 0.976 | S. cerevisiae deletion strains, locus YOL012C, strain htz1 0.754 | S. cerevisiae deletion strains, locus YOL147C, strain pex11, active compounds read low 1.01 | S. cerevisiae deletion strains, locus YOR001W, strain rrp6, active compounds read low 1.02 | S. cerevisiae deletion strains, locus YOR061W, strain CKA2, active compounds read low 1.01 | S. cerevisiae deletion strains, locus YOR069W, strain VPS5, active compounds read low 1 | S. cerevisiae deletion strains, locus YOR070C, strain gyp1, active compounds read low 0.996 | S. cerevisiae deletion strains, locus YOR080W, strain dia2, active compounds read low 0.999 | S. cerevisiae deletion strains, locus YOR083W, strain WHI5 (second series), active compounds read low 1.02 | S. cerevisiae deletion strains, locus YOR083W, strain WHI5, active compounds read low 1.01 | S. cerevisiae deletion strains, locus YOR106W, strain vam3, active compounds read low 1.02 | S. cerevisiae deletion strains, locus YOR136W, strain idh2, active compounds read low 1 | S. cerevisiae deletion strains, locus YOR144C, strain elg1, active compounds read low 1.01 | S. cerevisiae deletion strains, locus YOR184W, strain ser1, active compounds read low 1.01 | S. cerevisiae deletion strains, locus YOR231W, strain MKK1, active compounds read low 1.07 | S. cerevisiae deletion strains, locus YOR265W, strain rbl2, active compounds read low 0.992 | S. cerevisiae deletion strains, locus YOR270C, strain vph1, active compounds read low 1.04 | S. cerevisiae deletion strains, locus YOR290C, strain snf2, active compounds read low 1.03 | S. cerevisiae deletion strains, locus YOR316C, strain cot1, active compounds read low 1.02 | S. cerevisiae deletion strains, locus YPL051W, strain arl3, active compounds read low 1 | S. cerevisiae deletion strains, locus YPL055C, strain LGE1, active compounds read low 0.945 and 0.997 | S. cerevisiae deletion strains, locus YPL078C, strain atp4, active compounds read low 1 | S. cerevisiae deletion strains, locus YPL106C, strain sse1, active compounds read low 1.01 | S. cerevisiae deletion strains, locus YPL240C, strain hsp82, active compounds read low 1.01 | S. cerevisiae deletion strains, locus YPL241C, strain CIN2, active compounds read low 1 | S. cerevisiae deletion strains, locus YPL256C, strain CLN2, active compounds read low 1.04 | S. cerevisiae deletion strains, locus YPR119W, strain clb2, active compounds read low 1.02 | S. cerevisiae deletion strains, locus YPR141C, strain kar3, active compounds read low 1.01 | S. cerevisiae deletion strains, locus YPR163C, strain tif3, active compounds read low 1.03 | S. cerevisiae deletion strains, locus YPR167C, strain met16, active compounds read low 1.01 | S. cerevisiae deletion strains, strain wtn01, active compounds read low 1.03 | S. cerevisiae strains, strain wild type, active compounds read low 1
